In PubChem BioAssay (EPA / NIEHS) one finds AC50 and outcome data, which are given here for eleven compounds.

“And” between values parts separate entries of the source, which are not always exact repeats. Equal entries are not always repeated. The source made the active and inactive calls. Rule for the calls: active = hit-call score of the fitted dose curve at least 0.9, where 1 is the maximum; inconclusive = response in the unintended direction; inactive = score below 0.9.

The target in this assay is rat CYP2A2, Cyp2a2 (gene 24895) (UniProt P15149). Put plainly: NVS_ADME_rCYP2A2: NovaScreen (NVS) CYP450-related Enzyme Activity (ADME) Assay for rat CYP2A2 (AID 2283116). Here is the method: NVS_ADME_rCYP2A2 is a biochemical, single-readout assay that uses extracted gene-proteins in a cell-free assay. Measurements were taken 0.2 hour after chemical dosing in a 96-well plate.NVS_ADME_rCYP2A2 is one of one assay component(s) measured or calculated from the NVS_ADME_rCYP2A2 assay. It is designed to make measurements of enzyme activity, a form of enzyme reporter, as detected with fluorescence intensity signals by Fluorescence technology.Data from the assay component NVS_ADME_rCYP2A2 was analyzed into 1 assay endpoint. This assay endpoint, NVS_ADME_rCYP2A2, was analyzed in the positive analysis fitting direction relative to Acetonitrile as the negative control and baseline of activity. Using a type of enzyme reporter, loss-of-signal activity can be used to understand changes in the enzymatic activity as they relate to the gene Cyp2a2. Furthermore, this assay endpoint can be referred to as a primary readout, because this assay has produced multiple assay endpoints where this one serves a enzymatic activity function. To generalize the intended target to other relatable targets, this assay endpoint is annotated to the cyp intended target family, where the subfamily is xenobiotic metabolism.
rat CYP2A2, Cyp2a2 (gene 24895), sequence (P15149 whole entry, looked up): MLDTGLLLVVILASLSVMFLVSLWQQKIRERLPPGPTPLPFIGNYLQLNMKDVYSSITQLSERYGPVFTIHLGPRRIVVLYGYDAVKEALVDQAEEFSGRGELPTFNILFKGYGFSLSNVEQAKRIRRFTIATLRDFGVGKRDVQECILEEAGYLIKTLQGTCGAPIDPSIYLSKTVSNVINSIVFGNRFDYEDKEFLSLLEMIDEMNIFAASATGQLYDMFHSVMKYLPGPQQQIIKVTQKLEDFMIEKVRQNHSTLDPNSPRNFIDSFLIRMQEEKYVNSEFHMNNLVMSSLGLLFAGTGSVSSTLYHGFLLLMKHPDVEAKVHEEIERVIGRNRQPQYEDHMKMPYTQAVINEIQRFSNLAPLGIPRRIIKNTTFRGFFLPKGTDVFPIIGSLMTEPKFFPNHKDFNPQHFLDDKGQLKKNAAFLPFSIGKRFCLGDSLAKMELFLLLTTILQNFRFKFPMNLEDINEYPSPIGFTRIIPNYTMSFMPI
Binding assays used specific radioligands (tritiated, iodinated) with non-radioactive competitive displacement ligands in agonist or antagonist protocols (as indicated) and various reference compounds and inhibitors to titrate specific binding to receptors and transporters. Most enzyme assays (CYPs, kinases, phosphatases, proteases, HDACs) used recombinant protein and specific substrates (fluorescence mostly, some colorimetric and radioactive) and inhibitors, followed by a biochemical separation of substrate and product. All assays for the biochemical HTS were initially run in duplicate at a single concentration (10 uM for CYP450 assays and 25 uM for all others). Assay-chemical combinations meeting a pre-defined threshold (e.g., 30% inhibition and other criteria defined below) were then run in singleton concentration-response format with maximum concentration of 20 uM for CYPs and 50 uM for all others. Each assay was run with positive and negative controls, and concurrent controls on every plate. The follow-up (secondary) screen tested active chemical-pairs in concentration series, as well as a few additional assays not tested in the primary screen, some selected negative inactives, and several cases re-run in the concentration series for confirmatory purposes.
Broadly, the AC50 is the midpoint of the concentration-response curve, whichever way the signal moves. Consider `Oc1ccc(C(c2ccc(O)cc2)C(Cl)(Cl)Cl)cc1`, for which the AC50 is 1.02 µM (active). Still for that read-out and setting: next, `C=CCOC(Cn1ccnc1)c1ccc(Cl)cc1Cl` (stereo unspecified): 0.0175 µM (active).

Regarding `CCOC(=O)[C@H](C)Oc1ccc(Oc2nc3ccc(Cl)cc3o2)cc1`, the AC50 is 10 µM (active). Consider `CCNc1nc(N)nc(Cl)n1`, for which the compound was classed as inactive.

Regarding `CCCCCCC(C)OC(=O)COc1nc(F)c(Cl)c(N)c1Cl` (stereo unspecified), the outcome was inactive. For the compound `CCCCOC(=O)C(C)Oc1ccc(Oc2ccc(C(F)(F)F)cn2)cc1` (stereo unspecified), the AC50 was 1.17 µM (active). On the same count and under the same terms, next, `CC(=O)[C@H]1CC[C@H]2[C@@H]3CCC4=CC(=O)CC[C@]4(C)[C@H]3CC[C@]12C`: 3.07 µM (active) and 7.82 µM (active) and 6.94 µM (active); `CC(C)(c1ccc(O)cc1)c1ccc(O)cc1`: 2.98 µM (active) [middle of 4 runs]. Turning to `Cc1nn(C)c(Oc2ccccc2)c1C=NOCc1ccc(C(=O)OC(C)(C)C)cc1`, the result was inactive. With `CC(C)(C)[C@@H](O)[C@@H](Cc1ccc(Cl)cc1)n1cncn1`, the AC50 is 0.0348 µM (active). Turning to `CCOC(=O)C(C)Oc1ccc(Oc2nc3ccc(Cl)cc3o2)cc1` (stereo unspecified), the AC50 is 2 µM (active).
